Screening data: PubChem, National Center for Advancing Translational Sciences (NCATS)
An excerpt weighted towards active compounds, which were near 19% of everything screened.
HT1080NT lethal – kills 2HG-producing HT-1080-NT fibrosarcoma cells. 360,000 tested, 1.6% active. Potency, µM (highest dose often 46.1 µM), inactives show top-dose activity, negative = less viability, actives largely listed as cytotoxic. HT-1080-NT fibrosarcoma viability, CellTiter-Glo ATP luminescence, 48 h;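 also: NT is the 2HG producing partner of a matched IDH1 knockdown line; potency is read from the fitted curve at half-maximal effect; 0% = DMSO-treated cells and -100% = media-only wells without cells; nearly all actives have a fitted effect of over 55% in size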
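Toxicity toward the 2HG-producing NT line was scored as %Activity, normalised to DMSO and no-cell wells, from CellTiter-Glo luminescence after 48 hours' treatment.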
IL-1B inflam inh – blocks inflammasome-driven IL-1 beta release; THP-1 LPS/ATP IL-1B secretion, AlphaLISA, 16 h; active compounds read low; activity change, % at 57.5 µM; 360,000 tested, 4.7% active; AID 743279; in the data active = activity change below about -50%; inconclusive = mostly about -30% to -49%
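Secreted IL-1B measured by AlphaLISA bead assay after 16 h compound exposure of THP-1 cells; compounds (final up to 57.5 uM) added 1 h before LPS (250 ng/mL) and ATP (1.25 mM) stimulation; lower signal means less secretion.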
ELG1 repair inh – ELG1-dependent DNA repair inhibition | HEK293T ELG1-luciferase reporter, luminescence, 16 h; DNA damage induced by 5-fluorouridine | Potency, µM (series often up to 46.1 µM), without a hit: at the top dose activity change, negative = inhibition, usual class: inhibitors | AID 504467 | 330,000 tested, 2.3% active; also: potency is read from the fitted curve at half-maximal effect; nearly all actives have a fitted effect of over 55% in size
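Luminescence from the luciferase reporter, measured 30 min after ONE-Glo reagent at room temperature, was the read-out. Beforehand, 2,000 cells per well were exposed for 16 hr at 37 °C to 5-fluorouridine together with compound or vehicle.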
TDP1 cell CPT – growth inhibition of DT40 Tdp1-/-;hTDP1 cells with camptothecin (screen for TDP1 inhibitors); chicken DT40 Tdp1-/-;hTDP1 cells + 20 nM CPT, ATP luminescence, 48 h; Potency, µM (highest dose often 46.2 µM), for the others: at the top dose activity change, negative = growth inhibition, hits mostly inhibitors; 420,000 tested, 12% active; AID 686979; also: potency is read from the fitted curve at half-maximal effect; nearly all actives have a fitted effect of over 55% in size
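Cell growth measured by CellTiter-Glo luminescence after a minimum 48 h, 37 C compound exposure with 20 nM CPT in Tdp1-knockout DT40 cells stably expressing hTDP1, seeded 400/well; qHTS titration format.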
DT40 TDP1 no CPT – qHTS for Inhibitors of human tyrosyl-DNA phosphodiesterase 1 (TDP1): qHTS in cells in absence of CPT; Potency, µM (highest dose often 46.2 µM), for the others: top-dose activity change, negative = growth inhibition, most hits filed as inhibitors; DT40 Tdp1-/- hTDP1 cells, no CPT, ATP luminescence, 48 h; 420,000 tested, 15% active; also: potency is read from the fitted curve at half-maximal effect; nearly all actives have a fitted effect of over 55% in size
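Luminescent ATP content (CellTiter-Glo) served as the growth readout. Knockout chicken DT40 cells expressing human TDP1 were exposed to compounds without camptothecin for a minimum 48 hr at 37 °C.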
HT1080 IDH1KD tx – HT-1080 IDH1 knockdown cell toxicity (counter line); AID 686971; HT-1080 IDH1 knockdown viability, ATP luminescence, 48 h; 360,000 tested, 2% active; Potency, µM (doses to about 46.1 µM), without a hit: at the highest dose activity, negative = toxicity, usual class: cytotoxic;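 also: potency is read from the fitted curve at half-maximal effect; 0% = DMSO wells and -100% = cell-free medium wells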
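Viability of IDH1-knockdown HT-1080 fibrosarcoma cells was assessed by CellTiter-Glo after 48 h at 37 °C with titrated compound; concentration-effect curves were classified by fit quality and response size.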
An asterisk follows results filed as active. Unless noted, calls follow the shape of the dose curve; as a rule, active = well fitted curve in the direction sought with a large enough effect; inconclusive = small, poorly fitted or top-dose-only effect, or another doubt; inactive = no such curve, though single readings can be large; an effect the other way counts as inactive or inconclusive. Unless noted, % is scaled to controls: 0 for no effect and ±100 for the full control effect.

NNC(=O)c1ccc([N+](=O)[O-])c(CS(=O)(=O)c2ccc(Cl)cc2)c1 was read as HT1080NT lethal -12%, IL-1B inflam inh -6, ELG1 repair inh 4%, TDP1 cell CPT -12%, DT40 TDP1 no CPT inconclusive and HT1080 IDH1KD tx -9%.
Screening N#CCCN1C(=O)C2(OCCO2)c2ccccc21 returned HT1080NT lethal 22%, IL-1B inflam inh 19, ELG1 repair inh -7%, TDP1 cell CPT -21%, DT40 TDP1 no CPT 15% and HT1080 IDH1KD tx 9%.
CCN(c1ccc(OC)cc1)S(=O)(=O)c1ccc(-c2cc(C)no2)s1 was read as HT1080NT lethal inconclusive, IL-1B inflam inh 12, ELG1 repair inh -29%, TDP1 cell CPT -95%, DT40 TDP1 no CPT 15µM* and HT1080 IDH1KD tx inconclusive.
For CCOC(=O)c1ccc(NC(=O)c2c(NCc3cccs3)sc3c2CCCCC3)cc1 the results were TDP1 cell CPT 10µM* and DT40 TDP1 no CPT 8.2µM*.
`CCOC(=O)Cn1c(=NC(=O)c2cc(-c3cccs3)nc3ccccc23)sc2cc(S(N)(=O)=O)ccc21` gave HT1080NT lethal inconclusive, IL-1B inflam inh -11, ELG1 repair inh inconclusive, TDP1 cell CPT 23µM*, DT40 TDP1 no CPT 16µM* and HT1080 IDH1KD tx -25%.
For CCN(CC)CCN(C(=O)c1cc2ccccc2cc1OC)c1nc2ccc(F)cc2s1 the results were HT1080NT lethal 18µM*, IL-1B inflam inh -59*, ELG1 repair inh -20%, TDP1 cell CPT 18µM*, DT40 TDP1 no CPT inconclusive and HT1080 IDH1KD tx inconclusive.
For CC1CCCCN1CCCNC(=O)CN1C(=O)c2cccnc2Oc2ccc(Cl)cc21 (stereo unspecified) the results were HT1080NT lethal -1%, IL-1B inflam inh -24, ELG1 repair inh -4%, TDP1 cell CPT -10%, DT40 TDP1 no CPT 15% and HT1080 IDH1KD tx -7%.
O=C1CCN(CCc2ccccc2)CCN1[C@H](COc1ccccc1)Cc1ccccc1 was read as HT1080NT lethal inconclusive, IL-1B inflam inh inconclusive, ELG1 repair inh -11%, TDP1 cell CPT 29µM*, DT40 TDP1 no CPT 11µM* and HT1080 IDH1KD tx inconclusive.
`COc1ccc(NC(=O)Cn2c(SCc3ccc(F)cc3)nc3cccnc32)cc1OC` gave TDP1 cell CPT 3.7µM* and DT40 TDP1 no CPT 2.3µM*.
COc1cc(/C=N/Nc2nc(N3CCCC3)nc(N3CCCC3)n2)ccc1OCc1ccccc1F was read as HT1080NT lethal 12%, IL-1B inflam inh -13, ELG1 repair inh inconclusive, TDP1 cell CPT 16µM*, DT40 TDP1 no CPT 21µM* and HT1080 IDH1KD tx 8%.
O=C1C=C(N(CCO)Cc2ccccc2)c2ccccc2C1=O was read as HT1080NT lethal 8.2µM*, IL-1B inflam inh -98*, ELG1 repair inh 8.2µM*, TDP1 cell CPT 18µM*, DT40 TDP1 no CPT 21µM* and HT1080 IDH1KD tx 15µM*.
For COc1cccc(C(=O)Nc2ccccc2-c2nc3ccccc3s2)c1 the results were TDP1 cell CPT -4% and DT40 TDP1 no CPT inconclusive.
Screening COc1ccccc1C1=CC(=O)C[C@H](c2ccc(Cl)cc2)C1 returned HT1080NT lethal inconclusive, IL-1B inflam inh -54*, ELG1 repair inh inconclusive, TDP1 cell CPT 15µM*, DT40 TDP1 no CPT inconclusive and HT1080 IDH1KD tx inconclusive.
Screening Cn1c(NCCO)nc2c1c(=O)n(Cc1ccc(F)cc1)c(=O)n2C returned HT1080NT lethal -3%, IL-1B inflam inh 24, ELG1 repair inh 6%, TDP1 cell CPT 2%, DT40 TDP1 no CPT -21% and HT1080 IDH1KD tx 1%.
Screening O=C(NC(=O)c1c(F)cccc1F)Nc1cccc(Oc2ncc(Cl)cn2)c1 returned HT1080NT lethal -7%, IL-1B inflam inh 0, TDP1 cell CPT inconclusive, DT40 TDP1 no CPT 5.8µM* and HT1080 IDH1KD tx 3%.
For CCc1ccc(CNC(=O)C2CCN(S(=O)(=O)N3CCC(C)CC3)CC2)cc1 the results were HT1080NT lethal -3%, IL-1B inflam inh -2, ELG1 repair inh -1%, TDP1 cell CPT inconclusive, DT40 TDP1 no CPT 26µM* and HT1080 IDH1KD tx 2%.
For CO[C@@H]1[C@@H](OC)[C@H](C)[C@@](O)(CC(=O)O)O[C@H]1[C@H](C)[C@H]1O[C@@]2(CC[C@@](C)([C@H]3CC[C@@](C)([C@@H]4O[C@@H]([C@H]5O[C@](C)(O)[C@H](C)C[C@@H]5C)C[C@@H]4OC4C[C@H](OC)[C@@H](OC)[C@H](C)O4)O3)O2)C[C@H](O)[C@H]1C (stereo partly specified) the results were TDP1 cell CPT 0.6µM* and DT40 TDP1 no CPT 0.34µM*.
For CCc1nnc(NC(=O)CCC(=O)N2CCN(CCc3ccccc3)CC2)s1 the results were HT1080NT lethal 15%, IL-1B inflam inh 23, ELG1 repair inh 0%, TDP1 cell CPT -1%, DT40 TDP1 no CPT 1% and HT1080 IDH1KD tx 9%.
Screening Cn1cccc1CC(=O)N/N=C/c1ccc(Cl)c([N+](=O)[O-])c1 returned HT1080NT lethal -8%, IL-1B inflam inh -90*, ELG1 repair inh 5%, TDP1 cell CPT -16%, DT40 TDP1 no CPT -25% and HT1080 IDH1KD tx 1%.
For CN(C)c1ccc(NC(=O)Nc2cccc(Cl)c2)cc1 the results were HT1080NT lethal inconclusive, IL-1B inflam inh inconclusive, ELG1 repair inh inconclusive, TDP1 cell CPT -15%, DT40 TDP1 no CPT inconclusive and HT1080 IDH1KD tx -10%.
Screening CCC(C)C(NC(=O)c1ccccc1NC(=O)c1ccc(OC)cc1)C(=O)NCc1ccco1 (stereo unspecified) returned HT1080NT lethal -30%, IL-1B inflam inh 0, ELG1 repair inh 7%, TDP1 cell CPT -20%, DT40 TDP1 no CPT -52% and HT1080 IDH1KD tx inconclusive.
Screening CCN1CCN(C(c2ccc(SC)cc2)c2c(O)cc(C)n(CCOC)c2=O)CC1 (stereo unspecified) returned TDP1 cell CPT -17% and DT40 TDP1 no CPT -1%.
CCCOc1ccc2oc(=O)c3c(c2c1)CCCN3C(=O)CN1CCN(c2ncccn2)CC1 was read as HT1080NT lethal 13%, IL-1B inflam inh 6, ELG1 repair inh 6%, TDP1 cell CPT 18µM*, DT40 TDP1 no CPT inconclusive and HT1080 IDH1KD tx 18%.
For CCOC(=O)c1ccccc1NC(=O)c1cc2ccc3cccnc3c2[nH]1 the results were TDP1 cell CPT 5% and DT40 TDP1 no CPT -15%.
Screening O=C(NC1CCN(Cc2ccccc2)CC1)C1CCN(S(=O)(=O)c2ccccc2)CC1 returned HT1080NT lethal 5%, IL-1B inflam inh 9, ELG1 repair inh -16%, TDP1 cell CPT -28%, DT40 TDP1 no CPT inconclusive and HT1080 IDH1KD tx 3%.
